Compounds without any hit were thinned out: in the full panel of roughly 83,000, 20% have a hit.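 Cell lines were cultured in 96-well plates, exposed to a single compound concentration, and assessed for percent growth 48 hours later.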 Activity calls are given as the source filed them.
Each molecule was assayed on IGROV1 ovarian (assay: NCI-60 one-dose screen, 48 h (100 = growth as untreated, 0 = no growth, -100 = all killed)). Conditions: 10 µM unless noted.
Procedure: Growth inhibition of the IGROV1 human tumor cell line is measured as a screen for anti-cancer activity. Cells are grown in 96 well plates and exposed to the test compound for 48 hours. Compounds are tested at a single concentration, which is 10^-5 M for most compounds. The reported endpoint is percent growth (GI% or GIPRCNT), where numbers from 0 - 100% represent growth inhibition, and numbers from -100% - 0 represent cell death. For example, a value of 40 represents 60% growth inhibition. A value of 0 means no net growth occurred over the course of the experiment. A value of -40 indicates 40% of cells at the beginning of the experiment died by the end of the experiment. A value of -100 means all cells are dead at the end of the experiment.
NCI-60 Human Tumor Cell Lines Screen was performed using the standard one-dose NCI protocol, which is described in more detail at https://dtp.cancer.gov/discovery_development/nci-60/default.htm.
Compounds with GIPRCNT values below 10 were considered active. Activity score was based on GIPRCNT using the following formula: […]
Score is 0 for GIPRCNT values of 100 or above, 50 for GIPRCNT values of 0, and 100 for GIPRCNT values of -100.

| Structure (SMILES) | growth |
| --- | --- |
| O=C(NCCCNC(=O)OCc1ccc2cccc(O)c2n1)OCc1ccc2cccc(O)c2n1 | 24.1% (inactive) |
| COc1cc(-c2nc(SCCC(C)C)nc(Nc3ccccc3)c2C#N)cc(OC)c1OC | 100% (inactive) |
| CCOC(=O)C(=Cc1ccccc1[N+](=O)[O-])C(=O)OCC | 37.8% (inactive) |
| N#C/C(C(=O)c1ccccc1)=C1/C(=O)Nc2ccccc21 | 86.1% (inactive) |
| O=C(Nc1cccc2ccccc12)c1cc2ccccc2cc1O | 7.48% (active) |
| O=C1C(Cl)=C(Nc2ccc3cn[nH]c3c2)C(=O)c2ccccc21 | -83.5% (active) |
| O=C(Nc1ccc(CN2CCOCC2)c(C(F)(F)F)c1)c1nc2ccc3[nH]ncc3c2c2c1CCCC2 | 95.8% (inactive) |
| CCOc1ccc2sc(NS(=O)(=O)c3ccc(N)cc3)nc2c1 | 95.8% (inactive) |
| CNc1cc(C(=O)O)nc(NC)n1 | 99.1% (inactive) |
| Cc1cc[n+](CCCCCCCCCC[n+]2ccc(C)cc2)cc1 | 112% (inactive) |
| CC1=CC[C@@H]2C(C)(C)[C@@H](O)CC[C@@]2(C)[C@@H]1COc1ccc2ccc(=O)oc2c1 | 57.9% (inactive) |
| Cn1ncc2c(Nc3ccc(O)cc3)nc(Cl)nc21 | 92.9% (inactive) |
| O=C(Nc1ccc(Nc2ccncc2)cc1)c1ccc([N+](=O)[O-])cc1 | 85.4% (inactive) |
| O=C(Nc1cccc2cccnc12)c1cc(C(=O)c2ccc(Cl)cc2)n2ccc(-c3ccncc3)cc12 | 89.1% (inactive) |
| NNC(=O)c1ccc(C(=O)NN)cc1 | 116% (inactive) |
| CCCCCCNC(=O)Nc1ncnc2c1ncn2-c1ccccc1 | 88.1% (inactive) |
| C[n+]1cccc(NC(=O)c2ccc3ccc4ccc(C(=O)Nc5ccc[n+](C)c5)nc4c3n2)c1 | 32.3% (inactive) |
| CC1Cc2c(Cl)ncnc2N(C)c2ccccc21 (stereo not given) | 50.5% (inactive) |
| COc1ccc2nc3cc(Cl)ccc3c(Nc3ccc(O)c(CN4CCCC4)c3)c2c1 | -26.3% (active) |
| Nc1nc(Nc2ccccc2)c2ncn(Cc3ccc4c(c3)OCO4)c2n1 | 64.2% (inactive) |

| Structure (SMILES) | growth |
| --- | --- |
| CCCc1cc2cc(-n3nc(C)c4c3CC(C)(C)CC4=O)cc(NC3CCSCC3)c2c(=O)[nH]1 | 74.1% (inactive) |
| CC1(C)OC2[C@@H](CNC(=O)NC(=O)NC(=O)CI)O[C@@H](n3cnc4c(NC(=O)Nc5ccccc5)ncnc43)[C@H]2O1 (stereo not given in full) | 15.5% (inactive) |
| C#C[C@]1(O)CC[C@H]2[C@@H]3CC=C4c5nc(Nc6ccccc6[N+](=O)[O-])sc5CC[C@]4(C)[C@H]3CC[C@@]21C | 67.2% (inactive) |
| COc1ncc(-c2ccc3nccc(C#CCCCCC(=O)O)c3c2)cc1NS(=O)(=O)c1ccc(F)cc1F | -13% (active) |
| Cc1ncc(C(=O)Nc2ccc(CN3CCN(C)CC3)c(C(F)(F)F)c2)cc1C#Cc1c(N)ncc2ccc(C#N)cc12 | 10.4% (inactive) |
| N#CC1C(=O)NC(c2ccccc2[N+](=O)[O-])c2sc3c(F)cccc3c21 (stereo not given) | 0.306% (active) |
| NC(=O)CC1C=CCC1 (stereo not given) | 107% (inactive) |
| COc1cc(Cl)cc(-c2nn(C(=O)NS(=O)(=O)c3ccccc3)cc2-c2ccncc2)c1 | 92.1% (inactive) |
| COc1ccc(C2NC(=O)C(C#N)c3c2sc2c(F)cccc32)cc1 (stereo not given) | 41.1% (inactive) |
| CC(=O)O.CC(=O)O.O.[Fe] | 106% (inactive) |
| Cn1cc(-c2nnc(-c3cn(C)c4ncc(Br)cc34)o2)c2ccccc21 | 65.8% (inactive) |
| O=C(CCCSc1nc(-c2ccccc2)cc(-c2ccccc2)n1)NO | 12.6% (inactive) |
| COc1cc(/C=C/C(=O)/C=C/c2ccc(-n3ccnc3)cc2)ccc1O | -28.4% (active) |
| CSc1nc2c(c(=O)n1C)C1(C(=O)N(Cc3ccccc3)c3ccccc31)c1c(nc(SC)n(C)c1=O)N2 | 98% (inactive) |
| CCc1ccc(C2=C/C(=C/c3ccccc3)C(=O)N2CCc2ccc(S(N)(=O)=O)cc2)cc1 | 91.4% (inactive) |
| CCN(CCO)CCC(=O)c1ccc([N+](=O)[O-])cc1 | 108% (inactive) |
| Cc1cc(-c2ccc(N=Nc3c(S(=O)(=O)O)cc4cc(S(=O)(=O)O)cc(N)c4c3O)c(C)c2)ccc1N=Nc1cc(S(=O)(=O)O)c2ccccc2c1O | 95.8% (inactive) |
| Cc1ccc2c(n1)C(=O)C(Cl)=C(Nc1ccc(N3CCN(C)CC3)cc1)C2=O | -83.5% (active) |
| CCN=Cc1c(O)c(O)c(C(C)C)c2cc(C)c(-c3c(C)cc4c(C(C)C)c(O)c(O)c(C=NCC)c4c3O)c(O)c12 | 46.8% (inactive) |
| CC(C)C1=NOC(=O)C1=Cc1cn(-c2ccco2)nc1-c1ccccc1 | 90.2% (inactive) |
